“And” between values parts separate entries of the source, which are not always exact repeats. Equal entries are not always repeated. Records with an inconclusive call do not appear. The source made the active and inactive calls. Unless noted, calls follow the shape of the dose curve; as a rule, active = well fitted curve in either direction with a large enough effect (not every such curve was filed as active); inconclusive = small, poorly fitted or top-dose-only effect, or another doubt; inactive = flat fitted curve, though single readings scatter.
Assays:
[1] = target: Lysosomal acid glucosylceramidase (Homo sapiens) (UniProt P04062); assay: Glucocerebrosidase-p2 (AID 348; in the data active = potency below about 10 µM; also: potency is read from the fitted curve at half-maximal effect); settings: purified GBA, blue fluorogenic substrate, 40 min
Lysosomal acid glucosylceramidase (Homo sapiens), sequence (P04062 whole entry, looked up): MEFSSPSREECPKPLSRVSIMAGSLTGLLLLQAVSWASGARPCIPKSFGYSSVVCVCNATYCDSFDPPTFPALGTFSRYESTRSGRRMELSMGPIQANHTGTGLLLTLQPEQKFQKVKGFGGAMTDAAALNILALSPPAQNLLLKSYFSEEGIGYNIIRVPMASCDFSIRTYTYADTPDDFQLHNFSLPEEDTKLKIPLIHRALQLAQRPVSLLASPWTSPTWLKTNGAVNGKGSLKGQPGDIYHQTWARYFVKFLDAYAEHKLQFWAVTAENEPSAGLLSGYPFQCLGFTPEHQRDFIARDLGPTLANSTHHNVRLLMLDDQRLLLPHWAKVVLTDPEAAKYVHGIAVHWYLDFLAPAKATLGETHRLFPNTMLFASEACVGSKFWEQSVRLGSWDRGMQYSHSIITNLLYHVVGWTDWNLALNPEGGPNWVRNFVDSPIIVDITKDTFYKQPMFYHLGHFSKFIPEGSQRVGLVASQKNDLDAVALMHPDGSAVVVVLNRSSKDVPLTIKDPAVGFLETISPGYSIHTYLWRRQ
Outline: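 Normal human glucocerebrosidase (0.2 nM) with blue fluorogenic substrate (80 uM final) in citrate/phosphate pH 5.9 with 10mM sodium taurocholate, 0.01% tween-20; 40 min RT, NaOH/glycine stop; fluorescence Ex 365/Em 440; AC50 from a titration from 0.6 nM upwards.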

[2] = AP1 Signaling Pathway (AID 357); settings: ME-180 AP-1-bla reporter, EGF-induced, beta-lactamase ratio, 5 h;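 also: ME-180 reporter cells stimulated with EGF at its EC50 level; % is scaled to controls: 0 for no effect and ±100 for the full control effect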
Outline: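 Cells are seeded overnight, exposed to compound titrations and an EC50 level of EGF for 5 hours at 37 °C, then loaded with CCF4 dye for 2.5 hours. Beta-lactamase activity under the AP-1 element is read as a blue/green ratio.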

[3] = NFAT Signaling Pathway (AID 444); settings: Jurkat NFAT-bla M1, carbachol, beta-lactamase ratio, 5 h;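 also: carbachol stimulus at about its EC50 of 1 µM final; % is scaled to controls: 0 for no effect and ±100 for the full control effect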
Outline: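 Jurkat cells carrying an NFAT-driven β-lactamase reporter and co-transfected muscarinic M1 receptor were treated with compound plus carbachol (1 uM final, an EC50 level) for 5 h at 37 °C. CCF4 loading followed for 1 h at RT; 460/530 nm ratio gave %activity.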

[4] = Stat Signaling Pathway (AID 446); settings: ME-180 SIE beta-lactamase reporter, IL-6 stimulated, 5 h;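 also: ME-180 cervical cancer cells given 40 pM IL-6 alongside compound; SIE-controlled beta-lactamase reporter measured as 460/530 nm FRET emission ratio; % is scaled to controls: 0 for no effect and ±100 for the full control effect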
Outline: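 Overnight-plated ME-180 cells bearing a STAT Inducible Element beta-lactamase reporter; 5 h co-exposure to compound and 40 pM IL-6; values normalized to 300 pM IL-6 and 125 nM JAK inhibitor controls.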

[5] = target: Glucocorticoid receptor (Homo sapiens) (UniProt P04150); assay: GR-EFC Redistribution (AID 451; calls by dose curve; also: potency is read from the fitted curve at half-maximal effect); settings: CHO-K1 GR-EFC translocation, beta-gal luminescence, 2 h
Glucocorticoid receptor (Homo sapiens), sequence (P04150 whole entry, looked up, the tested form may be a part): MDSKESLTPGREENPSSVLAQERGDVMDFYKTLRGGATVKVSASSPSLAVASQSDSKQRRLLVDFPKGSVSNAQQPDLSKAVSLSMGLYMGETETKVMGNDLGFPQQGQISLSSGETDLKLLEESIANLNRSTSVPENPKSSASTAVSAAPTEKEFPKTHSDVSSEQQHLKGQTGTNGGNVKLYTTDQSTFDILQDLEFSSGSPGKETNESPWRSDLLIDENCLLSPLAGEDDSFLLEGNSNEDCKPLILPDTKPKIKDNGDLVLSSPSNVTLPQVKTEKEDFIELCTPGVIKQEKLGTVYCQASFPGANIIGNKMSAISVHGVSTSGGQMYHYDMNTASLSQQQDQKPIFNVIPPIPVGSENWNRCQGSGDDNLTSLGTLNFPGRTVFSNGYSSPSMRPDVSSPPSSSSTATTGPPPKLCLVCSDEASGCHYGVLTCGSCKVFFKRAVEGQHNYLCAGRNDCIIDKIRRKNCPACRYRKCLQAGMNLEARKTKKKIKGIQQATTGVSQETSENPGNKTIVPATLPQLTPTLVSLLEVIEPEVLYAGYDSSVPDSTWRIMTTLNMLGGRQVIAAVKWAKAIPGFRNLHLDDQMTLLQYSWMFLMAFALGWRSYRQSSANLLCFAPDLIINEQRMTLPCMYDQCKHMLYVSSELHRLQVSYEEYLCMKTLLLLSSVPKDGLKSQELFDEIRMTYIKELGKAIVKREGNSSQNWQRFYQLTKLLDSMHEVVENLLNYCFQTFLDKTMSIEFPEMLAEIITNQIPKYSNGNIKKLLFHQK
Outline: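 CHO-K1 cells stably expressing nuclear-localized β-gal enzyme acceptor and GR fused C-terminally to the enzyme donor fragment; ligand-driven nuclear translocation restores β-gal by complementation. Compounds titrated up to 46 uM final, 2 h at 37 °C; luminescence read.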

[6] = target: Mitogen-activated protein kinase 10 (Mus musculus) (UniProt Q61831); assay: JNK3 AlphaScreen Assay (AID 530); settings: JNK3 lysate, c-Jun phosphorylation; series mostly up to 57.1 µM;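 also: kinase came from lysate of stimulated human HepG2 cells; signal reports phosphorylation of biotinylated GST-cJun 1-79 at Ser73 with 10 µM ATP; % is scaled to controls: 0 for no effect and ±100 for the full control effect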
Outline: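 Biotinylated GST-cJun(1-79) served as substrate for JNK3 in HepG2 lysates stimulated with IL-1beta and TNF-alpha. ATP was 10 uM final, pH 7.6. Ser73 phosphorylation was quantified by AlphaScreen (680 nm excitation).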

[7] = target: 3',5'-cyclic-AMP phosphodiesterase 4B (Homo sapiens) (UniProt Q07343); assay: qHTS Assay for Inhibitors of PDE-IV (AID 607; active = well fitted activation curve with a large enough effect in the main read-out, with a control signal flat, not every such curve was filed as active; also: % of control where 0% means no effect); settings: HEK293 ACTOne CNG channel cells, membrane potential fluorescence; series mostly up to 22.9 µM
3',5'-cyclic-AMP phosphodiesterase 4B (Homo sapiens), sequence (Q07343 whole entry, looked up): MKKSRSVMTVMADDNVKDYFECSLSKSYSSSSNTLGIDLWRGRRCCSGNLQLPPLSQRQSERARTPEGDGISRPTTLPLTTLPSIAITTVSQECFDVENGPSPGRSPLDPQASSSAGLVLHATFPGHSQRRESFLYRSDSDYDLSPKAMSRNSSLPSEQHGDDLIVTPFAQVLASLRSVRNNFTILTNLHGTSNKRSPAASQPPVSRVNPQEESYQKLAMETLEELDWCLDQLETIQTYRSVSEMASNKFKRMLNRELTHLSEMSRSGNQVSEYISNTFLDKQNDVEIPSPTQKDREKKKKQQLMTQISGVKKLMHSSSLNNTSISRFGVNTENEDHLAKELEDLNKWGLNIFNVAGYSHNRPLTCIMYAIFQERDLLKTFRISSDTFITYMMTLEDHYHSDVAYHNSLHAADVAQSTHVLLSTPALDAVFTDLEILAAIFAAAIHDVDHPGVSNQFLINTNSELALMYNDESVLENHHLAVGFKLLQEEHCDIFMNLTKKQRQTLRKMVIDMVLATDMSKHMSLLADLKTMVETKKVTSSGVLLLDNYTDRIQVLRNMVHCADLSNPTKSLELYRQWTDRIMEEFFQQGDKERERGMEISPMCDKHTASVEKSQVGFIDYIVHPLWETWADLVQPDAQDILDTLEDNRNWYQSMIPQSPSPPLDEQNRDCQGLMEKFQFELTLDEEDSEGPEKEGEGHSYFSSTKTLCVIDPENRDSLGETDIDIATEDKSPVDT
Outline: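 Live HEK293 cells with a modified cyclic nucleotide-gated (CNG) channel report intracellular cAMP via membrane-potential dye fluorescence (ex 535/em 590 nm). Endogenous PDE-IV was targeted. Compounds were tested at up to 22.9 uM final; RO 20-1724 100 uM served as control.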

[8] = qHTS Assay for Lipid Storage Modulators (AID 1519; calls by dose curve); settings: Drosophila S3 cells, BODIPY lipid droplet/cell ratio, laser cytometry, cells loaded with oleic acid
Outline: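 Cells seeded at 5,000 per well were treated with compounds over a concentration series and loaded with oleic acid (400 uM, as added). Lipid droplet fluorescence (488 nm excitation, 500-530 nm channel) was read by laser-scanning cytometry and normalized to 20 uM Triacsin C.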

[9] = Primary qHTS for small molecule stabilizers of the endoplasmic reticulum resident proteome: Secreted ER Calcium Modulated Protein (SERCaMP) assay (AID 1508630; active = well fitted curve in the direction sought with a large enough effect; an effect the other way counts as inactive or inconclusive; also: % is scaled to controls: 0 for no effect and ±100 for the full control effect); settings: SH-SY5Y GLuc-SERCaMP (Gaussia luciferase released on ER calcium loss) secretion, thapsigargin, luminescence; series mostly up to 38.4 µM
Outline: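 The SH-SY5Y reporter protocol was run at 3 concentrations up to 38.3 uM (primary) or 11 concentrations (follow-up): 16 h compound, 100 nM thapsigargin for 4 h, then extracellular luciferase luminescence.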

[10] = target: Glucocorticoid receptor (Homo sapiens) (UniProt P04150); assay: GR-GFP Redistribution (AID 450;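 active = compounds whose dose series gives a full or clear partial fitted curve of increased nuclear translocation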; also: potency is read from the fitted curve at half-maximal effect); settings: U2OS GR-GFP nuclear translocation, laser cytometry, 2 h
[11] = target: Dual specificity protein kinase CLK4 (Homo sapiens) (UniProt Q9HAZ1); assay: qHTS Assay for Inhibitors of CDC-like Kinase 4 (Kinase-Glo Assay) (AID 1770; active = well fitted curve in the direction sought with a large enough effect; an effect the other way counts as inactive or inconclusive; also: nearly all actives have a fitted effect of over 65% in size; also: potency is read from the fitted curve at half-maximal effect); settings: recombinant Clk4, Kinase-Glo ATP depletion luminescence; series mostly up to 66.7 µM
Dual specificity protein kinase CLK4 (Homo sapiens), sequence (Q9HAZ1 whole entry, looked up): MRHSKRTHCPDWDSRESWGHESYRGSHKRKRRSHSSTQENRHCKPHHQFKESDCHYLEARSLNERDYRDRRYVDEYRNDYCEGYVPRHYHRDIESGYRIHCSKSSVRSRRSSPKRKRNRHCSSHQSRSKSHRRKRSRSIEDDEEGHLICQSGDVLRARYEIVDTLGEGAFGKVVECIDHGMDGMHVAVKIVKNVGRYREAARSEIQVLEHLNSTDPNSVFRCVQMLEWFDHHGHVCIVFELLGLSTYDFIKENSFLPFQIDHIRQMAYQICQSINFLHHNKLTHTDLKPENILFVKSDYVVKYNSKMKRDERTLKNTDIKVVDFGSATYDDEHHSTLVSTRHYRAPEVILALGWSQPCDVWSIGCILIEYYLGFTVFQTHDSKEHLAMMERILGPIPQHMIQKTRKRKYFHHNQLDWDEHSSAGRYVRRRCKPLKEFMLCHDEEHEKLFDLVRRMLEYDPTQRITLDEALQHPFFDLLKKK
Outline: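 Inhibition was judged from remaining ATP, measured by Ultra-Glo luciferase bioluminescence after Clk4 (25 nM) had acted on RS peptide at 1 uM ATP for 4.5 hours, room temperature.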

[12] = target: Cytochrome P450 1A2 (Homo sapiens) (UniProt P05177); assay: p450-cyp1a2 (AID 410; calls by dose curve; also: potency is read from the fitted curve at half-maximal effect); settings: recombinant CYP1A2, luciferin-ME demethylation, luminescence; series mostly up to 57 µM
Cytochrome P450 1A2 (Homo sapiens), sequence (P05177 whole entry, looked up): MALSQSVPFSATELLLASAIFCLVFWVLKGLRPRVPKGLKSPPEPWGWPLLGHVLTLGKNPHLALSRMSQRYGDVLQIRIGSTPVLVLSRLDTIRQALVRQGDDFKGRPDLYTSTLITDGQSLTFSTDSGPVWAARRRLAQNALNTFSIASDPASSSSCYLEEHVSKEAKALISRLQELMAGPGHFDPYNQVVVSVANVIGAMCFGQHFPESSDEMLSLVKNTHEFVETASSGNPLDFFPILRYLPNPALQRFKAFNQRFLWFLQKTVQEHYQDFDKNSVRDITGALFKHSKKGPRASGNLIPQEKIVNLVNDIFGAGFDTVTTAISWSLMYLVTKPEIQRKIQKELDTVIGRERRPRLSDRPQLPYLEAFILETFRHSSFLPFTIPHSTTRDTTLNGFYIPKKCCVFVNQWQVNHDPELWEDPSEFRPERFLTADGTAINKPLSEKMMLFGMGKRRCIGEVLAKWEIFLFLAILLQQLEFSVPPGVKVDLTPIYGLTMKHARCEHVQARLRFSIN
Outline: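 Read-out is luminescence from luciferin produced by CYP1A2 demethylation of Luciferin-ME (100uM, at Km). Detection reagent stopped the 60 min NADPH-dependent reaction; signals were normalized to 57 uM furafylline.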

[13] = target: Cytochrome P450 3A4 (Homo sapiens) (UniProt P08684); assay: qHTS Assay for Inhibitors and Substrates of Cytochrome P450 3A4 (AID 884; active = well fitted curve in the direction sought with a large enough effect; an effect the other way counts as inactive or inconclusive; also: potency is read from the fitted curve at half-maximal effect; nearly all actives have a fitted effect of over 50% in size); settings: recombinant CYP3A4, Luciferin-PPXE luminescence; series mostly up to 57.1 µM
Cytochrome P450 3A4 (Homo sapiens), sequence (P08684 whole entry, looked up): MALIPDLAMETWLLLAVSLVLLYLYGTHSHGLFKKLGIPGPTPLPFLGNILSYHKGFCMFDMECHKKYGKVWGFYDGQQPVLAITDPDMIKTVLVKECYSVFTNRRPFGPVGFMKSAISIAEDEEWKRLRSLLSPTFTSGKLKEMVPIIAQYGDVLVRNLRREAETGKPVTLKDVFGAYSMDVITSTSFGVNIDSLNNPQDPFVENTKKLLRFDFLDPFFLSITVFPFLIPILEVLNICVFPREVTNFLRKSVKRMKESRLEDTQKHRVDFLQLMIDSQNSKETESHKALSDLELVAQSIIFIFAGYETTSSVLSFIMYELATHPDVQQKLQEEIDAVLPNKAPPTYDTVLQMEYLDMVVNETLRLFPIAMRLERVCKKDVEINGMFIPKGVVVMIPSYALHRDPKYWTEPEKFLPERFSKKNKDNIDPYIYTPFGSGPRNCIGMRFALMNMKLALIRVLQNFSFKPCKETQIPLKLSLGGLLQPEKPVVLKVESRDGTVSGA
Outline: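 Luminescent readout of luciferin produced by CYP3A4 (20 nM) dealkylation of Luciferin-PPXE, 25 uM (its KM). NADPH-driven reaction ran 60 min at RT after 10 min compound preincubation; data scaled to 57 uM ketoconazole as 100% inhibition.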

[14] = target: Dual specificity protein kinase CLK4 (Homo sapiens) (UniProt Q9HAZ1); assay: qHTS Assay for Inhibitors of CDC-like Kinase 4 (ADP-Glo Assay) (AID 1771; active = well fitted curve in the direction sought with a large enough effect; an effect the other way counts as inactive or inconclusive; also: % is scaled to controls: 0 for no effect and ±100 for the full control effect; nearly all actives have a fitted effect of over 70% in size); settings: recombinant CLK4, ADP-Glo luminescence; series mostly up to 80 µM
Outline: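 In this ADP-Glo format, 1 uM ATP and 100 uM RS peptide served as substrates for 25 nM Clk4 in Mg2+/EGTA/DTT/Triton buffer; reactions ran 1 hr at room temperature before luminescent ADP quantification.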

[15] = target: Ubiquitin carboxyl-terminal hydrolase 1 (Homo sapiens) (UniProt O94782); assay: Inhibitors of USP1/UAF1: Pilot qHTS (AID 504865; active = well fitted curve in the direction sought with a large enough effect; an effect the other way counts as inactive or inconclusive;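 also: rhodamine fluorescence freed from ubiquitin-rhodamine substrate followed over time; top concentration of the series differs between compounds; % is scaled to controls: 0 for no effect and ±100 for the full control effect; nearly all actives have a fitted effect of over 35% in size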); settings: purified USP1/UAF1, Ub-rhodamine cleavage fluorescence; series mostly up to 54.9 µM
Ubiquitin carboxyl-terminal hydrolase 1 (Homo sapiens), sequence (O94782 whole entry, looked up): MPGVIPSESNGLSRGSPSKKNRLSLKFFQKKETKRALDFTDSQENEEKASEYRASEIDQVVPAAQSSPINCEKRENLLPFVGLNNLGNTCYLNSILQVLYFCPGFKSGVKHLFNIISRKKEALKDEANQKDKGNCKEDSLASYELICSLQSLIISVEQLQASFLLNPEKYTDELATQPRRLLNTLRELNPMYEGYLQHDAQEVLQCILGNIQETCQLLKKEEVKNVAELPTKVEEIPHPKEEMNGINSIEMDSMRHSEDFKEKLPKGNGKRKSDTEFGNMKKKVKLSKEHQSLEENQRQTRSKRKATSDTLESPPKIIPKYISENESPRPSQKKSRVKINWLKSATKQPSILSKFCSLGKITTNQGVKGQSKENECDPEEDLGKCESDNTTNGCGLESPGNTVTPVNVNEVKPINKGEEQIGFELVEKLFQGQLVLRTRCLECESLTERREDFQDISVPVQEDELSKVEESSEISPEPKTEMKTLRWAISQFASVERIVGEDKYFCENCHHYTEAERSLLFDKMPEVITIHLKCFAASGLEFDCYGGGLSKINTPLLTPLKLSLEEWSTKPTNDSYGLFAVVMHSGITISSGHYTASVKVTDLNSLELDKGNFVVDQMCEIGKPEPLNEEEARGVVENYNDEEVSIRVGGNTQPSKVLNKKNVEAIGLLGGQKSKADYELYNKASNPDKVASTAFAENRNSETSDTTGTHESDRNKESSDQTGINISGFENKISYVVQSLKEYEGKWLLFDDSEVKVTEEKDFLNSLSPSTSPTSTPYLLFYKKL
Outline: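 Kinetic fluorescence assay: 1nM USP1/UAF1, 15 min compound preincubation, then 150nM Ub-Rho; 480/540 nm.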

[16] = target: Cytochrome P450 3A4 (Homo sapiens) (UniProt P08684); assay: qHTS Assay for Activators of Cytochrome P450 3A4 (AID 885; active = well fitted curve in the direction sought with a large enough effect; an effect the other way counts as inactive or inconclusive; also: nearly all actives have a fitted effect of over 65% in size); settings: recombinant CYP3A4, Luciferin-PPXE luminescence, 60 min; series mostly up to 57.1 µM
Outline: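 Using 20nM recombinant human CYP3A4 in potassium phosphate (200mM), substrate Luciferin-PPXE at 25uM, luminescent luciferin detection followed a 60-min RT NADPH reaction; data scaled to 57 uM ketoconazole.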

[17] = target: Cytochrome P450 2C9 (Homo sapiens) (UniProt P11712); assay: qHTS Assay for Inhibitors and Substrates of Cytochrome P450 2C9 (AID 883; active = well fitted curve in the direction sought with a large enough effect; an effect the other way counts as inactive or inconclusive; also: % is scaled to controls: 0 for no effect and ±100 for the full control effect; nearly all actives have a fitted effect of over 60% in size); settings: recombinant CYP2C9, luciferin-H luminescence, 60 min; series mostly up to 57.1 µM
Cytochrome P450 2C9 (Homo sapiens), sequence (P11712 whole entry, looked up): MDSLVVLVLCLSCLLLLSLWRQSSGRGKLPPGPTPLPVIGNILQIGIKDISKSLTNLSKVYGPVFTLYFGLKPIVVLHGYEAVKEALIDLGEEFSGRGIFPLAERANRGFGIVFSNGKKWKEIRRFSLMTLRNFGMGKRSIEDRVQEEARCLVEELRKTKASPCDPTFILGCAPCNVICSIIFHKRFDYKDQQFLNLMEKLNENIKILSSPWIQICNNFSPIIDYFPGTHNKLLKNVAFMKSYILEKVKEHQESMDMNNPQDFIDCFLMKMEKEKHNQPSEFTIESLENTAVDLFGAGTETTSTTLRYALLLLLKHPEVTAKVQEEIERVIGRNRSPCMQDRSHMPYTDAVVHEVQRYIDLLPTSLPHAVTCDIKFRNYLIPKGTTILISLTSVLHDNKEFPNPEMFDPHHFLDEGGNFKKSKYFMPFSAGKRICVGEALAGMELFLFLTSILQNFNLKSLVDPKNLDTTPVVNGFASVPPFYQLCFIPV
Outline: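 A luminogenic readout tracked human CYP2C9 (10nM) converting deoxyluciferin (100uM, at KM) in 25mM KPO4 during 60 min at 37C with regenerated NADPH. Values normalized to 57uM sulphaphenazole as complete inhibition.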

[18] = qHTS Assay for Identification of Small Molecule Agonists for Hypoxia Response Element Signaling Pathway (AID 914; active = well fitted activation curve with a large enough effect in the signal ratio, with a control signal flat, not every such curve was filed as active; the % refers to the signal ratio; also: potency is read from the fitted curve at half-maximal effect); settings: ME-180 (cervical carcinoma) HRE-bla reporter, beta-lactamase ratio, CoCl2, 17 h; activation: stronger effect = higher value
Outline: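 Compounds in a titration series were added to ME-180 reporter cells alongside an EC50 level of CoCl2. After 17 hours, beta-lactamase activity was read as the 460nm/530nm emission ratio of CCF4, giving AC50 values.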

[19] = at 7.69 µM (top of the series) unless noted
[20] = measured here: cell count channel max response
[21] = measured here: lipid channel max response

O=C(Nc1ccccc1)N1CCC2(CC1)CCN(C(=O)c1ccncc1)CC2
Potency [1]: > 11.4 µM (inactive) | activity change, negative = inhibition [2, 19]: -8.86% (inactive) | activity change, negative = inhibition [3, 19]: -7.39% (inactive) | activity, negative = inhibition [4, 19]: 2.23% (inactive) | Potency [5]: > 46 µM (inactive) | outcome [6]: inactive | Potency [7]: inactive | activity change, negative = inhibition ([8]; at 57.5 µM (top of the series)): 7.6% (inactive) | max response [8, 20]: 12.3% | max response [8, 21]: 27.7% | Potency [9]: inactive

CCCNC[C@H](O)COc1ccccc1C(=O)CCc1ccccc1
activity change, negative = inhibition ([2]; at 17.2 µM (top of the series)): 6.84% (inactive) | activity change, negative = inhibition ([2]; at 38 µM (top of the series)): 18.1% (inactive) and 7.01% (inactive) | activity change, negative = inhibition ([3]; at 17.2 µM (top of the series)): 3.46% (inactive) | activity change, negative = inhibition ([3]; at 38 µM (top of the series)): 1.4% (inactive) and 9.3% (inactive) | activity, negative = inhibition ([4]; at 17.2 µM (top of the series)): -4.64% (inactive) | activity, negative = inhibition ([4]; at 38 µM (top of the series)): -19.1% (inactive) and -13.3% (inactive) | outcome [6]: inactive | Potency [7]: inactive | activity change, negative = inhibition ([8]; at 25.7 µM (top of the series)): -1.16% (inactive) | activity change, negative = inhibition ([8]; at 57.5 µM (top of the series)): -2.08% (inactive) | max response [8, 20]: -11.4% and -51.8% | max response [8, 21]: -13.7% and -51.9%

COc1ccc(-n2c(=O)cnc3cnc(N4CCOCC4)nc32)cc1
Potency [1]: > 11.4 µM (inactive) | activity change, negative = inhibition [2, 19]: 4.95% (inactive) | activity, negative = inhibition [4, 19]: -10.3% (inactive) | Potency [10]: > 9.22 µM (inactive) | Potency [5]: > 46 µM (inactive) | outcome [6]: inactive | Potency [7]: inactive | Potency [11]: 28.2 µM (active) | Potency [9]: inactive

O=c1cnc2cnc(N3CCNCC3)nc2n1Cc1ccc(F)cc1
Potency [1]: > 11.4 µM (inactive) | activity change, negative = inhibition [2, 19]: -15.8% (inactive) | Potency [12]: 15.8 µM (active) | activity, negative = inhibition [4, 19]: -2.57% (inactive) | Potency [5]: > 46 µM (inactive) | outcome [6]: inactive | Potency [7]: inactive | Potency [13]: 7.94 µM (active) | activity change, negative = inhibition ([8]; at 57.5 µM (top of the series)): 7.02% (inactive) | max response [8, 20]: 22.7% | max response [8, 21]: 28.6% | Potency [11]: inactive | Potency [14]: inactive | Potency [15]: inactive

Cn1cccc1C(=O)N1CCC[C@@]2(CCN(c3ccccn3)C2)C1
Potency [1]: > 11.4 µM (inactive) | activity change, negative = inhibition [2, 19]: 0.459% (inactive) | Potency [12]: 31.6 µM (active) | activity change, negative = inhibition [3, 19]: -3.64% (inactive) | activity, negative = inhibition [4, 19]: -2.5% (inactive) | Potency [5]: > 46 µM (inactive) | outcome [6]: inactive | Potency [7]: inactive | Potency [16]: inactive | Potency [9]: inactive

Cn1cc(-c2nc3cnc(Oc4cccc(Cl)c4)nc3n(CCC#N)c2=O)c2ccccc21
Potency [1]: > 11.4 µM (inactive) | activity change, negative = inhibition [2, 19]: 0.05% (inactive) | Potency [12]: 2.51 µM (active) | Potency [10]: > 9.22 µM (inactive) | Potency [5]: > 46 µM (inactive) | Potency [7]: inactive | Potency [17]: inactive | Potency [16]: inactive | Potency [18]: 1.58 µM (active) | activity change, negative = inhibition ([8]; at 57.5 µM (top of the series)): -7.95% (inactive) | max response [8, 20]: 6.76% | max response [8, 21]: 0.937% | Potency [9]: inactive

CS(=O)(=O)N1CCC2(CCCN(c3ccccn3)C2)CC1
Potency [1]: > 11.4 µM (inactive) | activity change, negative = inhibition [2, 19]: -3.01% (inactive) | Potency [12]: 25.1 µM (active) | activity, negative = inhibition [4, 19]: 7.37% (inactive) | Potency [5]: > 46 µM (inactive) | outcome [6]: inactive | Potency [7]: inactive | Potency [16]: inactive | activity change, negative = inhibition ([8]; at 57.5 µM (top of the series)): 2.39% (inactive) | max response [8, 20]: 5.95% | max response [8, 21]: 15.6% | Potency [9]: inactive

— PubChem BioAssay (NCATS)
